# Data reported in PubChem BioAssay (EPA / NIEHS).
# Several values for one entry are separate records, joined by “and”; a condition that tells them apart may be missing. Equal values may be shown once. Records with an inconclusive call do not appear. Some compounds were tested as several samples or in several runs, with calls that do not always agree. Activity calls are given as the source filed them. How the source made its calls, unless noted: active means hit-call score of the fitted dose curve at least 0.9, where 1 is the maximum; inactive means score below 0.9.
# Experiments:
# [1] = BSK_BT_Bcell_Proliferation: Viability Assessment in the BioMAP Diversity Plus: BT Assay for B cell Proliferation (AID 2284227); conditions: primary human B cells with PBMC
# Procedure, shortened: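 SRB-based protein staining (0.1% SRB after 10% TCA fixation, 560 nm) quantifies proliferation in human B cells co-cultured with PBMC, 72 h post-dosing, with signal gain scored relative to DMSO negative control.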
# [2] = read-out: Interleukin 6 (IL6), IL6 (gene 3569); assay: BSK_BT_xIL6: BioMAP Diversity Plus: BT Assay for Interleukin 6 (IL6) Biomarker Activity (AID 2284228); conditions: primary human B cells with PBMC
# Procedure, shortened: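 Human B cell/PBMC co-culture; secreted IL-6 quantified by Luminex xMAP 24 h after chemical dosing, fitted relative to DMSO. Parallel PBMC viability by Alamar Blue after 1 h pretreatment, 20 ng/mL SEB and TSST-1, 90 h incubation.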
# [3] = read-out: Interleukin 17A (IL17A), IL17A (gene 3605); assay: BSK_BT_xIL17A: BioMAP Diversity Plus: BT Assay for Interleukin 17A (IL17A) Biomarker Activity (AID 2284229); conditions: primary human B cells with PBMC
# Procedure, shortened: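 Co-culture of human B cells and PBMC, dosed for 24 h in 96-well format. Secreted IL-17A measured with Luminex xMAP; gain-direction fitting against DMSO as baseline.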
# [4] = read-out: Vascular cell adhesion molecule 1 (VCAM1), VCAM1 (gene 7412); assay: BSK_MyoF_VCAM1: BioMAP Diversity Plus: MyoF Assay for Vascular cell adhesion molecule 1 (VCAM1) Biomarker Activity (AID 2284231); conditions: primary human lung fibroblasts
# Procedure, shortened: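 Primary human lung fibroblasts (BioMAP MyoF system) dosed with chemical, VCAM-1 measured by ELISA 24 hours later. Fitted in the positive direction against DMSO; parallel SRB staining assessed cytotoxicity.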
# [5] = UKN4_HCS_LUHMES_cell_viability: Viability Assessment in the University of Konstanz (UKN) Leist Lab Neurite Outgrowth Assay in human LUHMES cells (UKN4) (AID 2284232)
# Procedure, shortened: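 Human dopaminergic-model LUHMES neurons were exposed to chemicals for 24 h after a 2-day differentiation. Viability was scored by imaging Hoechst H-33342 staining, with activity fitted in both directions relative to DMSO controls.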
# [6] = UKN2_HCS_IMR90_cell_viability: Viability Assessment in the University of Konstanz (UKN) Leist Lab Neural Crest Cell Migration Assay in human induced IMR90 Pluripotent Stem Cells (UKN2) (AID 2284233);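 further: viability of neural crest cells differentiated from IMR90 iPSC measured by calcein-AM fluorescence imaging; cells exposed to compound for 24 h after a 24 h migration phase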
# Procedure, shortened: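 iPSC-derived (IMR90) neural crest cells seeded around silicone stoppers on PLO/laminin/fibronectin; after 24 h migration in N2-S with EGF/FGF, chemical added for 24 h. Calcein-AM/Hoechst stained 30 min, high-content imaged; bidirectional fit versus DMSO.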
# [7] = CCTE_Mundy_HCI_Cortical_NOG_NeuronCount: CCTE's Neurite Outgrowth Assay in rat cortical cells for Neuron Count, Mundy Lab (AID 2284236; active means hit-call score of the fitted dose curve at least 0.9, where 1 is the maximum;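 further: neurons counted by imaging betaIII-tubulin and Hoechst stained cortical cells; cells exposed to compound for about 48 hours before fixation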)
# Procedure, shortened: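 Read-out: neuron number by high-content imaging of betaIII-tubulin (Alexa Fluor-488) and Hoechst-labelled rat primary cortical cells.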
# [8] = TAMU_PeakParms_SingleDonor1434_QT: Texas A&M University (TAMU) 1.5-hr Human Induced Pluripotent Stem Cell (iPSC)-derived Cardiomyocytes Calcium (Ca+2) Flux Assay for Cardiotoxicity: QT (decay-rise ratio) (AID 2284235; active means hit-call score of the fitted dose curve at least 0.9, where 1 is the maximum)
# Procedure, shortened: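 iPSC-derived cardiomyocytes (single donor 1434) dosed at 0.2, 1, 10, 100 uM final in 0.5% DMSO, 90 min at 37C. Ca2+ flux fluorescence decay/rise ratio; EC05 (5% increase versus DMSO) as POD, excluding beat-arrest and severe-notch data.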
# [9] = CCTE_Mundy_HCI_Cortical_NOG_BPCount: CCTE's Neurite Outgrowth Assay in rat cortical cells for Branch Point Count, Mundy Lab (AID 2284237);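 on AC50: branch points counted about two days after chemical exposure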
# Procedure, shortened: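 Measured 50.33 h after dosing, this morphology endpoint uses rat primary cortical cultures labelled for betaIII-tubulin. Branch points are quantified by high-content imaging, with DMSO as negative control and baseline.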
# [10] = TAMU_HCS_1.5hr_SingleDonor1434_Cytotoxicity: Cytotoxicity Assessment using High-content Screening (HCS) Fluorescent Imaging for the Texas A&M University (TAMU) 1.5-hr Human Induced Pluripotent Stem Cell (iPSC)-derived Cardiotoxicity Assay (AID 2284234; active means hit-call score of the fitted dose curve at least 0.9, where 1 is the maximum)
# Description: TAMU_HCS_1.5hr is a cell-based, multiplexed-readout assay that uses iPSC-derived cardiomyocytes with measurements taken at 1.5 hours after chemical dosing in a microplate: 384-well plate.TAMU_HCS_1.5hr_SingleDonor1434_Cytotoxicity is a phenotype derived from the Total.Cells parameter and uses an EC10 as its POD (10% decrease in total cell count, compared to controls). Total Cells measures the total number of nuclei (cell count) using HCS Fluorescent Imaging technology. There is no preprocessing performed on the data to model this phenotype.Data from the assay component TAMU_HCS_1.5hr_Cytotoxicity was analyzed into 1 assay endpoint. This assay endpoint, TAMU_HCS_1.5hr_Cytotoxicity, was analyzed in the positive analysis fitting direction relative to DMSO as the negative control and baseline of activity. Using a type of viability reporter, loss-of-signal activity can be used to understand changes in the viability. To generalize the intended target to other relatable targets, this assay endpoint is annotated to the cell cycle intended target family, where the subfamily is cytotoxicity. […]
compound,measurement,setting,value
Clc1ccc(Nc2nnc(Cc3ccncc3)c3ccccc23)cc1,outcome,[1],inactive
same,AC50,[2],8.4 µM (active)
same,outcome,[3],inactive
same,outcome,[4],inactive
O=C(O)C(F)(F)OC(F)(F)C(F)(F)OC(F)(F)C(F)(F)OC(F)(F)C(F)(F)C(F)(F)C(F)(F)F,outcome,[1],inactive
same,AC50,[2],43.1 µM (active) and 52.8 µM (active)
same,AC50,[3],41.8 µM (active) and 51.3 µM (active)
same,AC50,[4],12.5 µM (active) and 12.3 µM (active)
CCOC(=O)CN[C@@H](C(=O)N1CC[C@H]1C(=O)NCc1ccc(/C(N)=N/O)cc1)C1CCCCC1,outcome,[1],inactive
same,outcome,[2],inactive
same,outcome,[3],inactive
same,outcome,[4],inactive
CCCCCCCCCCCCCCCCCC[N+](C)(C)Cc1ccccc1,AC50,[1],1.88 µM (active)
same,AC50,[2],6.37 µM (active)
same,AC50,[3],0.792 µM (active)
same,AC50,[4],2.72 µM (active)
C=COC(=O)C(C)(C)CCCCCC,outcome,[1],inactive
same,outcome,[2],inactive
same,outcome,[3],inactive
same,AC50,[4],31 µM (active)
OCCN1CN(CCO)CN(CCO)C1,AC50,[1],38.2 µM (active)
same,AC50,[2],33.6 µM (active)
same,outcome,[3],inactive
same,outcome,[4],inactive
O=C(O)CCC(F)(F)C(F)(F)C(F)(F)C(F)(F)C(F)(F)F,AC50,[1],6.31 µM (active)
same,outcome,[1],inactive
same,outcome,[2],inactive
same,outcome,[3],inactive
same,outcome,[4],inactive
CN(C)c1ccc(C(=C2C=CC(=[N+](C)C)C=C2)c2ccccc2)cc1,AC50,[1],0.248 µM (active)
same,AC50,[2],1.13 µM (active)
same,AC50,[3],0.28 µM (active)
same,AC50,[4],0.0764 µM (active)
OCC(F)(F)C(F)(F)C(F)(F)C(F)(F)C(F)(F)C(F)(F)C(F)(F)C(F)(F)C(F)(F)C(F)(F)C(F)(F)F,AC50,[1],174 nM (active) and 835 nM (active)
same,outcome,[2],inactive
same,AC50,[3],0.0554 µM (active)
same,outcome,[3],inactive
same,outcome,[4],inactive
COc1cc(OC)nc(NC(=O)NS(=O)(=O)Nc2ccccc2C(=O)N(C)C)n1,outcome,[1],inactive
same,outcome,[2],inactive
same,outcome,[3],inactive
same,outcome,[4],inactive
CC1=NN(c2ccccc2)C(=O)C1,outcome,[1],inactive
same,AC50,[2],3.91 µM (active)
same,outcome,[3],inactive
same,outcome,[4],inactive
Cc1ccc(C(=O)c2ccccc2)cc1,outcome,[1],inactive
same,outcome,[2],inactive
same,outcome,[3],inactive
same,AC50,[4],31.4 µM (active)
CC[N+](CC)(CC)Cc1ccccc1,outcome,[1],inactive
same,outcome,[2],inactive
same,outcome,[3],inactive
same,outcome,[4],inactive
O=C(O)CCC(F)(F)C(F)(F)C(F)(F)C(F)(F)C(F)(F)C(F)(F)F,outcome,[1],inactive
same,outcome,[2],inactive
same,outcome,[3],inactive
same,outcome,[4],inactive
C=CC(=C)CC/C=C(\C)CCC=C(C)C,outcome,[1],inactive
same,outcome,[2],inactive
same,outcome,[3],inactive
same,outcome,[4],inactive
NC(=NCCCCCCN=C(N)/N=C(\N)Nc1ccc(Cl)cc1)/N=C(\N)Nc1ccc(Cl)cc1,AC50,[1],9.19 µM (active)
same,AC50,[2],8.83 µM (active)
same,AC50,[3],4.09 µM (active)
same,AC50,[4],4.99 µM (active)
COc1cccc(O)c1,outcome,[1],inactive
same,outcome,[2],inactive
same,outcome,[3],inactive
same,outcome,[4],inactive
CCCCC(CC)C(=O)OCCOCCOCCOCCOC(=O)C(CC)CCCC (stereo unspecified),AC50,[1],28.4 µM (active)
same,AC50,[2],0.016 µM (active)
same,outcome,[3],inactive
same,outcome,[4],inactive
O=P(O)(O)CCC(F)(F)C(F)(F)C(F)(F)C(F)(F)C(F)(F)C(F)(F)C(F)(F)C(F)(F)F,AC50,[1],30 µM (active) and 53.9 µM (active)
same,outcome,[2],inactive
same,outcome,[3],inactive
same,outcome,[4],inactive
O=C(NCc1ncc(C(F)(F)F)cc1Cl)c1c(Cl)cccc1Cl,AC50,[1],20 µM (active)
same,AC50,[2],20 µM (active)
same,AC50,[3],15.5 µM (active)
same,outcome,[4],inactive
Cc1ccc(N=Nc2c(O)ccc3ccccc23)c(C)c1,outcome,[1],inactive
same,outcome,[2],inactive
same,outcome,[3],inactive
same,outcome,[4],inactive
COC1=CC(=O)C[C@@H](C)[C@]12Oc1c(Cl)c(OC)cc(OC)c1C2=O,AC50,[1],37.3 µM (active)
same,outcome,[2],inactive
same,outcome,[3],inactive
same,outcome,[4],inactive
CC(C)(C)c1ccc(O)c(O)c1,AC50,[1],29.1 µM (active)
same,AC50,[2],25.3 µM (active)
same,AC50,[3],16.5 µM (active)
same,AC50,[4],31.5 µM (active)
CCCCCc1ccc(O)cc1,outcome,[1],inactive
same,outcome,[2],inactive
same,outcome,[3],inactive
same,AC50,[4],26.9 µM (active)
Cc1cccc2c1ccc1ccccc12,outcome,[1],inactive
same,AC50,[2],0.157 µM (active)
same,outcome,[3],inactive
same,outcome,[4],inactive
O=C(CC(=O)C(F)(F)C(F)(F)C(F)(F)F)c1cccs1,AC50,[1],43 µM (active) and 40.8 µM (active)
same,AC50,[2],29.8 µM (active) and 22.1 µM (active)
same,AC50,[3],30 µM (active) and 24.5 µM (active)
same,outcome,[4],inactive
COCN(COC)c1nc(N(COC)COC)nc(N(COC)COC)n1,outcome,[1],inactive
same,outcome,[2],inactive
same,outcome,[3],inactive
same,outcome,[4],inactive
Nc1ccn([C@@H]2O[C@H](CO)[C@@H](O)C2O)c(=O)n1 (stereo partly specified),outcome,[5],inactive
same,outcome,[6],inactive
same,AC50,[7],2.74 µM (active)
C=CC(=O)OCCC(F)(F)C(F)(F)C(F)(F)C(F)(F)C(F)(F)C(F)(F)C(F)(F)C(F)(F)F,outcome,[1],inactive
same,outcome,[2],inactive
same,outcome,[3],inactive
same,outcome,[4],inactive
O=S(=O)(O)C(F)(F)C(F)(F)C(F)(F)C(F)(F)C(F)(F)C(F)(F)C(F)(F)C(F)(F)C(F)(F)C(F)(F)F,outcome,[1],inactive
same,outcome,[2],inactive
same,outcome,[3],inactive
same,outcome,[4],inactive
Oc1cc2ccccc2cc1O,outcome,[1],inactive
same,outcome,[2],inactive
same,outcome,[3],inactive
same,outcome,[4],inactive
CN(CCO)S(=O)(=O)C(F)(F)C(F)(F)C(F)(F)C(F)(F)C(F)(F)C(F)(F)C(F)(F)C(F)(F)F,outcome,[1],inactive
same,outcome,[2],inactive
same,outcome,[3],inactive
same,outcome,[4],inactive
O=C(NO)c1ccccc1,outcome,[1],inactive
same,AC50,[2],4.24 µM (active)
same,AC50,[3],8.55 µM (active)
same,outcome,[4],inactive
O=C1OC2(c3ccccc31)c1cc(I)c(O)c(I)c1Oc1c2cc(I)c(O)c1I,outcome,[1],inactive
same,outcome,[2],inactive
same,outcome,[3],inactive
same,AC50,[4],9.09 µM (active)
C[C@]12CC[C@@H]3c4ccc(O)cc4CC[C@H]3[C@@H]1C[C@@H](O)[C@@H]2O,outcome,[1],inactive
same,outcome,[2],inactive
same,outcome,[3],inactive
same,outcome,[4],inactive
O=C(CCCN1CCC(O)(c2ccc(Cl)cc2)CC1)c1ccc(F)cc1,outcome,[5],inactive
same,outcome,[6],inactive
same,outcome,[7],inactive
CC(=O)Nc1ccc(O)cc1,outcome,[8],inactive
same,outcome,[7],inactive
CC(C)c1c(C(=O)Nc2ccccc2)c(-c2ccccc2)c(-c2ccc(F)cc2)n1CC[C@@H](O)C[C@@H](O)CC(=O)O,outcome,[6],inactive
same,AC50,[7],7.8 µM (active)
same,AC50,[9],0.0896 µM (active)
O=P(O)(O)CCC(F)(F)C(F)(F)C(F)(F)C(F)(F)C(F)(F)C(F)(F)F,outcome,[1],inactive
same,outcome,[2],inactive
same,outcome,[3],inactive
same,outcome,[4],inactive
CN(Cc1cnc2nc(N)nc(N)c2n1)c1ccc(C(=O)N[C@@H](CCC(=O)O)C(=O)O)cc1,AC50,[1],855 nM (active) and 43.4 nM (active)
same,outcome,[2],inactive
same,outcome,[3],inactive
same,outcome,[4],inactive
same,outcome,[7],inactive
same,outcome,[9],inactive
O=C1c2ccc(O)c(O)c2C(=O)c2c(O)ccc(O)c21,outcome,[1],inactive
same,outcome,[2],inactive
same,outcome,[3],inactive
same,outcome,[4],inactive
O=C1NS(=O)(=O)c2ccccc21,outcome,[10],inactive
same,outcome,[8],inactive
same,outcome,[7],inactive
same,outcome,[9],inactive
C=CC(C)(CCC=C(C)C)OC(C)=O (stereo unspecified),outcome,[1],inactive
same,outcome,[2],inactive
same,outcome,[3],inactive
same,outcome,[4],inactive
